The nature of experiment [1]: qHTS to identify inhibitors of the type 1 interferon - major histocompatibility complex class I in skeletal muscle: primary screen against the NCATS Pharmaceutical Collection (AID 1347407).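 Note: luminescence of HiBiT knocked into endogenous HLA-B as interferon-induced MHC class I level; % is set by controls: 0 for no effect and ±100 for the full control effect.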 An outline of the steps:
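A qHTS format is used: 8-point, 1:5 compound series with 46 uM top final concentration, applied alongside 4 ng/ml IFN-beta to HLA-B*08:01-HiBiT knock-in myoblasts. Luminescence is measured after 24 h treatment.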
(In general: qHTS replaces the single test concentration by a dilution series.)

Experiment [2] concerns the target Protein phosphatase 1D (Homo sapiens) (UniProt O15297). The experiment can be described thus: RapidFire Mass Spectrometry qHTS Assay for Modulators of WT P53-Induced Phosphatase 1 (WIP1) (AID 1347424).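 Note: amount of dephosphorylated VEPPL-S-QETFS peptide product formed by WIP1; series mostly up to about 63 µM; plate controls were DMSO wells for no effect and GSK830371 inhibitor control at 10 µM for full effect.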 An outline of the steps:
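10 nM WIP1 preincubated with compounds 1 hr at room temperature in pH 7.5 Tris buffer with 30 mM MgCl2, 1 mM TCEP; 2 uM VEPPL-pS-QETFS phosphopeptide for 5 min, formic acid quench; dephosphorylated product quantified by RapidFire MS against labelled standard.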

Experiment [3] shares this target. The experiment is described as follows: Rhodamine-PBP qHTS Assay for Modulators of WT P53-Induced Phosphatase 1 (WIP1) (AID 1347425). Note: % of control where 0% means no effect. An outline of the steps: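 Read-out: Rhodamine-PBP fluorescence (ex 525/em 598 nm) for released Pi, read each minute for 11 min after adding 10 uM VEPPL-pS-QETFS; signal taken as f1 minus pre-substrate f0. Enzyme 5 nM WIP1 with 1 hr room-temperature compound preincubation.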

Experiment [4] in a line: Primary qHTS for inhibitors of La Crosse Virus (LACV) - induced cell death in SH-SY5Y cells (AID 1508616).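 Note: top concentration of the series differs between compounds; 0% = infected DMSO wells and 100% = uninfected DMSO wells; higher means more rescue of cells from virus-induced death.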 Summed up: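 Luminescent ATP readout (ATPLite 1step, 5 min room temperature) measured rescue from LACV-induced death after 6 days of infection at 0.01 MOI; normalized to infected DMSO wells and uninfected DMSO wells.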
The target of experiment [5] is Calcium and integrin-binding protein 1 (Homo sapiens) (UniProt Q99828). The experiment can be described thus: Primary qHTS for Identification of Calcium Integrin Binding Protein 1 (CIB1) Competitor (AID 1508620). Note: top concentration of the series differs between compounds; % is set by controls: 0 for no effect and ±100 for the full control effect. An outline of the steps: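 Fluorescence polarization competition: GST-tagged CIB1 (1 uM final) preincubated with compound 15 min at room temperature, then FITC-labelled alphaIIb peptide (100 nM final) added. After 15 min at room temperature, polarization read at Ex 480/Em 540.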

Experiment [6] is described as follows: A High-Content qHTS Against Drug Library for the Identification of Small Molecules that Inhibit DYT1 Early Onset Primary Dystonia-Associated Cell Pathology (AID 1645839; calls by dose curve; note: series mostly up to about 46 µM). An outline of the steps:
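Flp-In T-REx 293 cells with tetracycline-inducible EGFP-delE hTOR1A (WT EGFP-hTOR1A as reference), 800 cells/well; compound added with tetracycline, 48 h at 37 C. Fixed, permeabilized cells imaged; %pathology (punctate TorsinA) primary, cell count counterscreen.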

Experiment [7] addresses Cytochrome P450 2D6 (Homo sapiens) (UniProt P10635). The experiment can be described thus: Cytochrome P450 family 2 subfamily D member 6 (CYP2D6) small molecule antagonists: luciferase biochemical (cell-free) qHTS assay (AID 1645840; active = well fitted curve in the direction sought with a large enough effect in the repeat runs; an effect the other way counts as inactive or inconclusive; note: nearly all actives have a fitted effect of over 55% in size; note: potency is the fitted concentration of half-maximal effect). Summed up: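 P450-Glo luminescent screen: recombinant CYP2D6 enzyme–proluciferin substrate mix preincubated with compound 10 min at room temperature, then NADPH regeneration added for 1 h at room temperature. Detection reagent added for 20 min; luciferin light read as relative luminescence units.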

The target in experiment [8] is Cytochrome P450 2C9 (Homo sapiens) (UniProt P11712). The experiment can be described thus: Cytochrome P450 family 2 subfamily C member 9 (CYP2C9) small molecule antagonists: luciferase biochemical (cell-free) qHTS assay (AID 1645842; active = well fitted curve in the direction sought with a large enough effect in the repeat runs; an effect the other way counts as inactive or inconclusive; note: nearly all actives have a fitted effect of over 55% in size; note: potency is the fitted concentration of half-maximal effect). Summed up: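 Luminescence, after 20 min with luciferin detection reagent, reflected CYP2C9 turnover during a 1 h NADPH-driven reaction at 37C. Enzyme-substrate mix contained 0.4% bovine serum albumin and was preincubated with compound 10 min at room temperature.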

Experiment [9] is described as follows: Primary qHTS for inhibitors of nuclear receptor binding SET domain protein 2 (NSD2) in an isogenic RCH-ACV NSD2 p.E1099K mutant (9B) (AID 1645876). Note: nearly all actives have a fitted effect of over 70% in size. Note: potency is the fitted concentration of half-maximal effect.
Experiment [10] is described as follows: Primary qHTS for inhibitors of nuclear receptor binding SET domain protein 2 (NSD2) in an RCH-ACV wild type WT cells (2C) (AID 1645877). Note: nearly all actives have a fitted effect of over 70% in size. Note: potency is the fitted concentration of half-maximal effect.
Experiment [11] in a line: Primary qHTS for small molecule stabilizers of the endoplasmic reticulum resident proteome: Secreted ER Calcium Modulated Protein (SERCaMP) assay (AID 1508630). Note: % is set by controls: 0 for no effect and ±100 for the full control effect. Summed up: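 GLuc-SERCaMP-expressing SH-SY5Y cells, pretreated 16 h with compound, are challenged with thapsigargin to empty ER calcium stores; after 4 h, coelenterazine is added directly to the medium and luminescence is imaged.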

In experiment [12] the target is Cytochrome P450 3A4 (Homo sapiens) (UniProt P08684). The experiment is described as follows: Cytochrome P450 family 3 subfamily A member 4 (CYP3A4) small molecule antagonists: luciferase qHTS assay (AID 1645841; active = well fitted curve in the direction sought with a large enough effect in the repeat runs; an effect the other way counts as inactive or inconclusive; note: nearly all actives have a fitted effect of over 45% in size). Summed up:
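P450-Glo CYP3A4 enzyme with proluciferin substrate preincubated 10 min with compound at room temperature, then NADPH regeneration 1 h. Luciferin detection reagent added for 20 min; luminescence recorded. Ketoconazole positive control.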

Inconclusive results are not listed. Unmarked numbers belong to inactive results. Activity calls are given as the source filed them. Unless noted, calls come from the whole dose curve; as a rule, active = well fitted curve in the direction sought with a large enough effect; inconclusive = small, poorly fitted or top-dose-only effect, or another doubt; inactive = no such curve, though single readings can be large; an effect the other way counts as inactive or inconclusive.

Protein phosphatase 1D (Homo sapiens), sequence (O15297 whole entry, looked up): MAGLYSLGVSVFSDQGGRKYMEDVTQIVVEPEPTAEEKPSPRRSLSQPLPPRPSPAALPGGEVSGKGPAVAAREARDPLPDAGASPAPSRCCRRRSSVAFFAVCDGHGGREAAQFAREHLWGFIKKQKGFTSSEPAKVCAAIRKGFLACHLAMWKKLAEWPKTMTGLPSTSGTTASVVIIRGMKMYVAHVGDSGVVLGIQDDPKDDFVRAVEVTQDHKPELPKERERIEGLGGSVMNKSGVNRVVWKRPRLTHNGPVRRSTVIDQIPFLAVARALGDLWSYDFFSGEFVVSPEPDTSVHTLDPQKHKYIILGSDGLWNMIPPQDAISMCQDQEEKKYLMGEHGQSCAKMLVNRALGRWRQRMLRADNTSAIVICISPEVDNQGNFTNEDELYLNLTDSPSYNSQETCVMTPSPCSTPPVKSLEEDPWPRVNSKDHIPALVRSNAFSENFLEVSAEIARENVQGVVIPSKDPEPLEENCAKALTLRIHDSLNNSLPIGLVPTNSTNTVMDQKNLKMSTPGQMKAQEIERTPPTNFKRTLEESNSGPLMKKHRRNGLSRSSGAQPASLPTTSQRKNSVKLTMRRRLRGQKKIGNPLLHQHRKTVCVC
Cytochrome P450 2C9 (Homo sapiens), sequence (P11712 whole entry, looked up): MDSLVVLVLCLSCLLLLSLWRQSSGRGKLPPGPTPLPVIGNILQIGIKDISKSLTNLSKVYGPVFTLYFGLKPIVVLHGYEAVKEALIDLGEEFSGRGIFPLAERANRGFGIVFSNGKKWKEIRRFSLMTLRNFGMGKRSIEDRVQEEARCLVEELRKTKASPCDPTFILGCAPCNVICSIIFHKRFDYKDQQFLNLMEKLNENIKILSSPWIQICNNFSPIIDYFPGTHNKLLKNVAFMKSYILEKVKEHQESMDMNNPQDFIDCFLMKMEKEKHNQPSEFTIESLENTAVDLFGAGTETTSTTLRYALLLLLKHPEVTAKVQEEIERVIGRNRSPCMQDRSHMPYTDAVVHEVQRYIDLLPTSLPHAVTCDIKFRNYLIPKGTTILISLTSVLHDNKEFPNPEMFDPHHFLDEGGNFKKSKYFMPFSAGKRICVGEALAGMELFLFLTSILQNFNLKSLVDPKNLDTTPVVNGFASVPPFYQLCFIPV
Cytochrome P450 2D6 (Homo sapiens), sequence (P10635 whole entry, looked up): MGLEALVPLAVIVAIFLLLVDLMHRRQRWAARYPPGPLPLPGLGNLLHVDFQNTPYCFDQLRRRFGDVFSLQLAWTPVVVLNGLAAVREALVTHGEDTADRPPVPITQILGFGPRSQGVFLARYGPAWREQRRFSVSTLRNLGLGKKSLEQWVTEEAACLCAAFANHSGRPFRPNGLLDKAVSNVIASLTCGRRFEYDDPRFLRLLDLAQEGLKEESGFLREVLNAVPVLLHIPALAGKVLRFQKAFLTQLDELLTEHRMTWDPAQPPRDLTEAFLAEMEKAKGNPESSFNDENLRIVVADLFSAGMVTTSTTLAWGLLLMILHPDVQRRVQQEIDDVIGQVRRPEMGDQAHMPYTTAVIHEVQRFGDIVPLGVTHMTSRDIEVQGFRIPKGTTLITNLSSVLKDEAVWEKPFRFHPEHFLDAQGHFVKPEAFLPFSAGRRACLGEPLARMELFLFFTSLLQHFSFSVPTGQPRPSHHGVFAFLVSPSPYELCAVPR
Calcium and integrin-binding protein 1 (Homo sapiens), sequence (Q99828 whole entry, looked up): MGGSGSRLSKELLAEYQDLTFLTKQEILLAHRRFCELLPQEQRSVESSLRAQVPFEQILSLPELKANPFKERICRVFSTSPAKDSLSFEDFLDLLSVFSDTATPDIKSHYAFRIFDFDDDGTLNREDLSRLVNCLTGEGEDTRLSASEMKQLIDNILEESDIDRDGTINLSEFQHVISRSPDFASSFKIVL
Cytochrome P450 3A4 (Homo sapiens), sequence (P08684 whole entry, looked up): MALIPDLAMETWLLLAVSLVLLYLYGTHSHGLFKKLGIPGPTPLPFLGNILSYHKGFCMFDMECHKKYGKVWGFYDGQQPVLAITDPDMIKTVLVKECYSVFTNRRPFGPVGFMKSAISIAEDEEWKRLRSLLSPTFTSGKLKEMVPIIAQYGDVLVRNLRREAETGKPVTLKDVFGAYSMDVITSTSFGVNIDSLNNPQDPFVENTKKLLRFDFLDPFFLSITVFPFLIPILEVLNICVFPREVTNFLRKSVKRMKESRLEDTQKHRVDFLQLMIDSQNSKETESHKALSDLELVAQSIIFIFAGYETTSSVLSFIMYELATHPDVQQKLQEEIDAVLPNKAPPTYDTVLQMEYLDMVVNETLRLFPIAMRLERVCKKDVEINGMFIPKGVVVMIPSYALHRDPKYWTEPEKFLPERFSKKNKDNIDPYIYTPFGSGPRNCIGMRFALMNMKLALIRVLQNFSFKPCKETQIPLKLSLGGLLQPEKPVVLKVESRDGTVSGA

In the case of `NS(=O)(=O)c1ccc(C(=O)O)cc1`, the outcome in experiment [1], in [2], in experiment [3], in [4] and in experiment [5] was inactive. For the same molecule, the Potency entry in experiment [6], in experiment [7], in [8], in [9] and in experiment [10] was “inactive” in each case.
In the case of `Cc1ccccc1N=Nc1ccc(N=Nc2c(O)ccc3ccccc23)c(C)c1`, the result in [1], in experiment [2], in [3], in [4] and in experiment [5] was inactive. In addition, the Potency result in experiment [6], in [8] and in experiment [9] was “inactive” each time.
`Cc1ncc(CO)c(CN)c1O`: the molecule was called inactive in experiment [1], in experiment [2], in experiment [3], in [4] and in experiment [5]. Further, the Potency result in experiment [6], in experiment [7], in [8], in experiment [9] and in experiment [10] was “inactive” in each case.
`O=C(OOC(=O)c1ccccc1)c1ccccc1`: the result in [1], in experiment [2], in experiment [3], in experiment [4] and in [5] was inactive. Moreover, the Potency entry in [6], in experiment [7], in experiment [8] and in [9] was “inactive” each time.
Consider `COc1ccc(O)cc1`, for which the molecule was called inactive in experiment [1], in [2], in experiment [3], in experiment [4] and in [5]. Besides, the Potency result in experiment [7] and in experiment [8] was “inactive” in each case.
With `C[n+]1ccccc1/C=N/O`, the molecule was classed as inactive in [1], in experiment [2], in [3], in experiment [4] and in [5]. In addition, the Potency result in experiment [6], in [7], in experiment [8], in experiment [9] and in experiment [10] was “inactive” throughout.
Take `CCN[C@H]1CN(CCCOC)S(=O)(=O)c2sc(S(N)(=O)=O)cc21`: the outcome in experiment [1], in [2], in experiment [3], in experiment [4] and in [5] was inactive. The Potency entry in [6], in experiment [8] and in experiment [9] was “inactive” each time.
As to `COC(=O)N/N=C/c1c[n+]([O-])c2ccccc2[n+]1[O-]`, the result in experiment [1], in [2], in experiment [3], in experiment [4] and in experiment [5] was inactive. Besides, the Potency result in experiment [6], in experiment [7] and in [8] was “inactive” each time. In addition, the Potency in [9] is 23.7 µM (active); in experiment [10], 7.5 µM (active).
On to `O=C(/C=C/c1ccccc1)OCc1ccccc1`, for which the molecule was called inactive in [1], in experiment [2], in experiment [3], in experiment [4] and in experiment [5]. In addition, the Potency result in experiment [6], in [7], in experiment [9] and in experiment [10] was “inactive” throughout. Also, the Potency in experiment [8] was 12.3 µM (active).
For `Cc1c(Cn2ccnc2)c2ccccc2n1CCC(=O)O`, the molecule was called inactive in [1], in [2], in [3], in experiment [4] and in [11]. In addition, the Potency entry in experiment [6], in experiment [9] and in [10] was “inactive” throughout. Further, the Potency in experiment [8] was 1.95 µM (active).
Take `NCC1CCC(C(=O)Oc2ccc(CCC(=O)O)cc2)CC1` (stereo not given): the molecule was classed as inactive in [1], in [2], in [3], in experiment [4] and in [5]. For the same molecule, the Potency result in [7], in [8], in experiment [9] and in experiment [10] was “inactive” in each case.
Take `CN1CCCN=C1COC(=O)C(O)(c1ccccc1)C1CCCCC1` (stereo not given): the molecule was called inactive in [1], in [2], in [3], in experiment [4] and in experiment [11]. Moreover, the Potency entry in experiment [6], in [8], in [9] and in [10] was “inactive” in each case. Further, the Potency in experiment [7] was 1.23 µM (active).
In the case of `O=C(Cn1ccnc1[N+](=O)[O-])NCc1ccccc1`, the call in [1], in [2], in experiment [3], in experiment [4] and in experiment [11] was inactive. The Potency entry in experiment [6], in [7], in experiment [8], in [9] and in [10] was “inactive” each time.
For the molecule `NCc1ccc(S(N)(=O)=O)cc1`, the molecule was classed as inactive in experiment [1], in experiment [2], in experiment [3], in experiment [4], in experiment [11] and in [12]. Further, the Potency result in experiment [6] and in experiment [7] was “inactive” each time.
As to `COC(=O)c1ccc(O)cc1`, the call in experiment [1], in experiment [2], in [3], in experiment [4] and in experiment [11] was inactive. Further, the Potency result in experiment [6], in experiment [7], in [8], in experiment [9] and in experiment [10] was “inactive” throughout.
In the case of `NS(=O)(=O)c1ccc(NC(=O)CCC(=O)O)cc1`, the result in [1], in experiment [2], in experiment [3], in [4] and in [5] was inactive. In addition, the Potency entry in [7], in experiment [8], in experiment [9] and in experiment [10] was “inactive” each time.
On to `O=C(c1ccccc1)C(O)c1ccccc1` (stereo not given), for which the result in [1], in [2], in [3], in experiment [4] and in experiment [11] was inactive. Also, the Potency entry in experiment [6], in experiment [7], in experiment [8], in experiment [9] and in [10] was “inactive” each time.
`Nc1ccncc1N`: the result in experiment [1], in experiment [2], in [3], in [4] and in experiment [11] was inactive. Further, the Potency result in [6], in experiment [7], in experiment [8], in [9] and in experiment [10] was “inactive” each time.
In the case of `NC(=O)CC[C@@H](N)C(=O)O`, the call in experiment [1], in [2], in [3], in experiment [4] and in experiment [5] was inactive. The Potency result in experiment [8] and in [9] was “inactive” each time.
Regarding `CC1CCc2cc(F)cc3c(=O)c(C(=O)O)cn1c23` (stereo not given), the call in [1], in experiment [2], in [3], in experiment [4] and in experiment [11] was inactive. Also, the % pathology change, negative = correction in experiment [6] is -13.4% [at 9.22 µM]. Also, the Potency result in experiment [7], in [8] and in experiment [9] was “inactive” each time.
Consider `CC(N)CCCC(C)(C)O` (stereo not given), for which the outcome in [1], in experiment [2], in experiment [3], in experiment [4] and in [5] was inactive. Also, the Potency entry in experiment [7], in [8], in experiment [9] and in [10] was “inactive” in each case.
As to `CC[C@H](C)[C@H](N)C(=O)O`, the outcome in [1], in experiment [2], in experiment [3], in experiment [4] and in experiment [11] was inactive. Moreover, the Potency entry in [6], in [7], in experiment [8], in experiment [9] and in [10] was “inactive” each time.
On to `O=C(O)c1ccc[n+]([O-])c1`, for which the molecule was called inactive in [1], in [2], in [3], in experiment [4] and in experiment [11]. For the same molecule, the Potency result in experiment [6], in experiment [7] and in experiment [8] was “inactive” each time.
Turning to `C[N+](C)(C)CC(O)CC(=O)[O-]` (stereo not given), the outcome in experiment [1], in [2], in [3], in [4] and in experiment [11] was inactive. In addition, the Potency result in experiment [6], in experiment [7], in [8], in experiment [9] and in experiment [10] was “inactive” throughout.
